Data taken from PubChem BioAssay (NCATS).
Results filed as inconclusive are left out. Entries that show only a call come without a potency. Active and inactive are the calls of the source. Calls follow the shape of the dose curve; as a rule, active = well fitted curve in the direction sought with a large enough effect; inconclusive = small, poorly fitted or top-dose-only effect, or another doubt; inactive = no such curve, though single readings can be large; an effect the other way counts as inactive or inconclusive.

Assay: qHTS assay to identify small molecule inhibitors of chordoma cells - UCH-2 (AID 1259356)
Conditions: UCH-2 chordoma viability, CellTiter-Glo ATP luminescence, 48 h; series mostly up to 46.1 µM
Potency is read from the fitted curve at half-maximal effect.

| SMILES | Potency |
| --- | --- |
| COc1cc([C@@H]2c3cc4c(cc3[C@@H](O[C@@H]3O[C@@H]5CO[C@@H](C)O[C@H]5[C@H](O)[C@H]3O)[C@H]3COC(=O)[C@H]23)OCO4)cc(OC)c1O | inactive |
| CNC(C)[C@@H]1CC[C@@H](N)[C@@H](O[C@H]2[C@H](O)[C@@H](O[C@H]3OC[C@](C)(O)[C@H](NC)[C@H]3O)[C@H](N)C[C@@H]2N)O1 (stereo partly drawn) | inactive |
| CC[C@@H](C(=O)O)[C@@H]1O[C@@H]([C@@H](C)[C@H](O)[C@H](C)C(=O)[C@H](CC)[C@H]2O[C@]3(C=C[C@@H](O)[C@]4(CC[C@@](C)([C@H]5CC[C@](O)(CC)[C@H](C)O5)O4)O3)[C@H](C)C[C@@H]2C)[C@@H](C)C[C@@H]1C | 8.2 µM (active) |
| Nc1ncnc2c1ncn2[C@@H]1O[C@H](COP(=O)(O)OP(=O)(O)OP(=O)(O)O)[C@@H](O)[C@H]1O | inactive |
| CC1(C)S[C@@H]2[C@H](NC(=O)[C@@H](NC(=O)N3CCNC3=O)c3ccccc3)C(=O)N2[C@H]1C(=O)O | inactive |
| CC1(C)S[C@@H]2[C@H](NC(=O)C(N)c3ccccc3)C(=O)N2[C@H]1C(=O)OC1OC(=O)c2ccccc21 (stereo partly drawn) | inactive |
| CNc1cc(OC)c(C(=O)N[C@H]2CCN(Cc3ccccc3)[C@H]2C)cc1Cl | inactive |
| Cc1cc(/C=C/c2ccc3cc(N(C)C)ccc3[n+]2C)c(C)n1-c1ccccc1 | inactive |
| Cc1ccccc1 | inactive |
| C#CCOc1ccc2c(C)cc(=O)oc2c1 | inactive |
| CO[C@H]1C[C@H](O[C@H]2[C@H](C)[C@@H](O[C@@H]3O[C@H](C)C[C@H](N(C)C)[C@H]3OC(C)=O)[C@@H](C)C[C@]3(CO3)C(=O)[C@H](C)[C@@H](OC(C)=O)[C@@H](C)[C@@H](C)OC(=O)[C@@H]2C)O[C@@H](C)[C@@H]1OC(C)=O | inactive |

Assay: P-glycoprotein substrates identified in KB-8-5-11 adenocarcinoma cell line, qHTS therapeutic library screen (AID 1346987); also: nearly all actives have a fitted effect of over 65% in size
Conditions: KB-8-5-11 (P-gp overexpressing) viability, CellTiter-Glo, 72 h; series mostly up to 44.5 µM
Method in brief: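 KB-8-5-11: colchicine-selected sub-line of KB-3-1 over-expressing P-gp; assay medium lacked colchicine. 72 h drug exposure at 37 degree C, CellTiter-Glo.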

| SMILES | Potency |
| --- | --- |
| C[C@@H]1CCC2[C@@H](C)[C@@H](O)O[C@@H]3O[C@@]4(C)CC[C@@H]1[C@@]23OO4 (stereo partly drawn) | 10.3 µM (active) |
| CC(C(=O)O)c1ccc(N2Cc3ccccc3C2=O)cc1 (stereo not drawn) | inactive |
| CCCCCCCCCCCCCCCC(=O)OCC(COC(=O)CCCCCCCCCCCCCCC)OC(=O)CCCCCCCCCCCCCCC | inactive |
| CC(C)(C)NC(=O)[C@@H]1C[C@@H]2CCCC[C@@H]2CN1C[C@@H](O)[C@H](Cc1ccccc1)NC(=O)[C@H](CC(N)=O)NC(=O)c1ccc2ccccc2n1 | inactive |
| CCN(CC)CCOc1ccc(-c2nc3cc(Cl)ccc3s2)cc1 | 18.4 µM (active) |
| C/C1=C2N=C(/C=C3N=C(/C(C)=C4\[N-][C@@](C)([C@@H]5N=C1[C@](C)(CCC(=O)NCC(C)OP(=O)(O)O[C@H]1[C@@H](O)[C@@H](n6cnc7cc(C)c(C)cc76)O[C@@H]1CO)[C@H]5CC(N)=O)[C@@](C)(CC(N)=O)[C@@H]4CCC(N)=O)[C@@](C)(CC(N)=O)[C@@H]\3CCC(N)=O)C(C)(C)[C@@H]/2CCC(N)=O.CC(=O)O.[Co] (stereo partly drawn) | inactive |
| CC1=C(/C=C/C(C)=C/C=C/C(C)=C/C=C/C=C(C)/C=C/C=C(C)/C=C/C2=C(C)C(=O)CCC2(C)C)C(C)(C)CCC1=O | inactive |
| CCNC(=O)[C@@H]1CCCN1C(=O)[C@H](CCCN=C(N)N)NC(=O)[C@H](CC(C)C)NC(=O)[C@@H](Cc1c[nH]c2ccccc12)NC(=O)[C@H](Cc1ccc(O)cc1)NC(=O)[C@H](CO)NC(=O)[C@H](Cc1c[nH]c2ccccc12)NC(=O)[C@H](Cc1cnc[nH]1)NC(=O)[C@@H]1CCC(=O)N1 | 8.2 µM (active) |
| CC[C@H]1OC(=O)[C@H](C)[C@@H](O[C@H]2C[C@@](C)(OC)[C@@H](O)[C@H](C)O2)[C@H](C)[C@@H](O[C@@H]2O[C@H](C)C[C@H](N(C)C)[C@H]2O)[C@](C)(O)C[C@@H](C)/C(=N\OCOCCOC)[C@H](C)[C@@H](O)[C@]1(C)O | inactive |
| CO[C@@H]1[C@@H](O[C@@H]2O[C@H](C)[C@@H](O[C@H]3C[C@@](C)(O)[C@@H](OC(=O)CC(C)C)[C@H](C)O3)[C@H](N(C)C)[C@H]2O)[C@@H](CC=O)C[C@@H](C)C(=O)/C=C/C2OC2C[C@@H](C)OC(=O)C[C@H]1OC(C)=O (stereo partly drawn) | inactive |
| Nc1c(N=Nc2ccc(-c3ccc(N=Nc4cc(S(=O)(=O)O)c5ccccc5c4N)cc3)cc2)cc(S(=O)(=O)O)c2ccccc12 | inactive |
| C#C[C@]1(O)CC[C@H]2[C@@H]3CCC4=C/C(=N/O)CC[C@@H]4[C@H]3CC[C@@]21CC | 5.8 µM (active) |
